Experimental data taken from PubChem BioAssay (NCATS).
Records with an inconclusive call do not appear. Entries that show only a call come without a potency. Active and inactive are the calls of the source. The call rests on the fitted dose curve; in most records, active means well fitted inhibition curve with a large enough effect; inconclusive means small, poorly fitted or top-dose-only effect; inactive means flat fitted curve, though single readings scatter.

Experiments:
Experiment in all cases: qHTS profiling for inhibitors of Plasmodium falciparum proliferation (AID 504749); further: nearly all actives have a fitted effect of over 60% in size
Details in all cases: P. falciparum in erythrocytes, SYBR Green DNA, 72 h; series mostly up to 28.7 µM
C2A = test system: C2A
Outline: (§1)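 Quantitative HTS: compounds pinned into medium, infected erythrocytes added (0.3% parasitemia, 2.5% hematocrit), 72 h culture at 37 C under 5% CO2. Saponin/Triton lysis with SYBR Green I, overnight RT, then fluorescence read.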

CP185 = test system: CP185
Outline: as §1

CP201 = test system: CP201
Outline: as §1

CP211 = test system: CP211
Outline: as §1

CP250 = test system: CP250
Outline: as §1

CP256 = test system: CP256
Outline: as §1

CP262 = test system: CP262
Outline: as §1

CP266 = test system: CP266
Outline: as §1

CP269 = test system: CP269
Outline: as §1

CP291 = test system: CP291
Outline: as §1

CP305 = test system: CP305
Outline: as §1

CP315 = test system: CP315
Outline: as §1

CP325 = test system: CP325
Outline: as §1

CP329 = test system: CP329
Outline: as §1

DIV17 = test system: DIV17
Outline: as §1

ECU = test system: ECU
Outline: as §1

FAB9 = test system: FAB9
Outline: as §1

JCK = test system: JCK
Outline: as §1

P93_24 = test system: P93_24
Outline: as §1

SC27B = test system: SC27B
Outline: as §1
Potency means the concentration at half of the fitted maximal effect.

| SMILES | Potency (C2A) | Potency (CP185) | Potency (CP201) | Potency (CP211) | Potency (CP250) | Potency (CP256) | Potency (CP262) | Potency (CP266) | Potency (CP269) | Potency (CP291) | Potency (CP305) | Potency (CP315) | Potency (CP325) | Potency (CP329) | Potency (DIV17) | Potency (ECU) | Potency (FAB9) | Potency (JCK) | Potency (P93_24) | Potency (SC27B) |
| --- | --- | --- | --- | --- | --- | --- | --- | --- | --- | --- | --- | --- | --- | --- | --- | --- | --- | --- | --- | --- |
| CO/N=C(\C(=O)N[C@@H]1C(=O)N2C(C(=O)[O-])=C(C[N+]3(C)CCCC3)CS[C@@H]12)c1csc(N)n1 | inactive | inactive | inactive | inactive | inactive | inactive | inactive | inactive | inactive | inactive | inactive | inactive | inactive | inactive | inactive | inactive | inactive | inactive | inactive | inactive |
| C[C@H]1C[C@@H]2[C@H]3CCC4=CC(=O)C=C[C@@]4(C)[C@@]3(Cl)[C@@H](O)C[C@]2(C)[C@]1(OC(=O)c1ccco1)C(=O)CCl |  |  |  |  |  |  |  |  |  |  |  |  |  |  | 7.21 µM (active) |  |  |  |  |  |
| C[C@@H]1C[C@H]2[C@H]3C[C@@H](F)C4=CC(=O)C=C[C@]4(C)[C@@]3(Cl)[C@@H](O)C[C@@]2(C)[C@@H]1C(=O)COC(=O)C(C)(C)C | inactive | inactive | inactive | inactive | inactive | inactive | inactive | inactive | inactive | inactive | inactive | inactive | inactive | inactive |  | inactive | inactive | inactive | inactive | inactive |
